This is an account of results in PubChem BioAssay (NCI).

The panel holds about 83,000 compounds, 20% with a hit somewhere; the sample as a whole holds those more often.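 Treatment: one concentration, 48 hours, 96-well format. Scoring: percent growth, with anything below 10 considered active.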 Values without a mark were called inactive. Activity calls are given as the source filed them.

Common to all, as to experiment: NCI-60 one-dose screen, 48 h (100 = growth as untreated, 0 = no growth, -100 = all killed)
Assay [1] concerns SR leukemia. The settings on record: 10 µM unless noted.
In assay [2] the test system is RPMI-8226 leukemia. As to conditions: 10 µM.
The subject of assay [3] is OVCAR-8 ovarian. The settings on record: 10 µM unless noted.
Assay [4] deals with OVCAR-5 ovarian. The settings on record: 10 µM unless noted.
The subject of assay [5] is OVCAR-4 ovarian. As to conditions: 10 µM unless noted.
Assay [6] has as its system SK-OV-3 ovarian. The settings on record: 10 µM.
Assay [7] deals with IGROV1 ovarian. The settings on record: 10 µM unless noted.
Assay [8] has as its system OVCAR-3 ovarian. The settings on record: 10 µM unless noted.
For assay [9], the system named is HS 578T breast. As to conditions: 10 µM unless noted.
Assay [10] relates to NCI/ADR-RES ovarian. The settings on record: 10 µM unless noted.

On to `O=C1CN2CCC1C/C2=C\c1ccnc2c(Cl)cccc12` (stereo not given), for which the growth in assay [1] is -24% (active); in [2] it was 62.2%; in [3], 99.4%; in [4], 103%; in assay [5], 93.6%; in assay [6], 94.1%. In addition, the growth in [7] is 95.3%; in assay [8] it was 123%; in assay [9], 219%; in assay [10], 101%.

Turning to `COc1cc(C(F)(F)F)ccc1-c1cc(-c2ccc(F)cc2)n[nH]1`, the growth is 107% in assay [1]; 67.5% in assay [2]; 84.7% in assay [3]; 88.7% in assay [4]; 71.2% in [5]; 104% in assay [6]. Moreover, the growth in assay [7] is 80.6%; in [8], 91.9%; in assay [9] it was 96.3%; in assay [10] it was 91.5%.

For `N#CC1=C(N)Oc2cc(N)ccc2C1c1ccc(F)cc1` (stereo not given), the growth in assay [1] is 20.5%; in assay [2], 81.6%; in assay [3] it was 98.6%; in assay [4], 97.2%; in assay [5], 94.1%; in [6], 85.2%. Further, the growth in [7] was 69.4%; in [8], 96.8%; in assay [9] it was 81.4%; in assay [10] it was 44.9%.

With `CCCCCCCCCCCCCCNc1nc(CO)ncc1-c1ccc(C(F)(F)F)cc1`, the growth was 102% in [1]; 93.9% in [2]; 99.5% in assay [3]; 103% in [4]; 112% in assay [5]; 91.7% in assay [6]. The growth in assay [7] is 104%; in [8], 103%; in assay [9], 93.2%; in assay [10], 100%.

Take `COc1cccc(-c2ccc3c(c2)C2CCN(Cc4ccccc4)C3C2)c1` (stereo not given): the growth is 18.4% in [1]; 59.4% in [2]; 85% in assay [3]; 84.4% in [4]; 86.5% in [5]; 71.1% in assay [6]. Moreover, the growth in [7] was 59.9%; in assay [8] it was 72.2%; in [9] it was 90%; in [10] it was 68.8%.

Take `Cn1c(=O)c(S(=O)(=O)c2ccccc2)cc2ccc3c(cnn3-c3ccc(Cl)cc3)c21`: the growth in assay [1] was 79%; in assay [2], 75.9%; in [3] it was 60.9%; in [4] it was 94.3%; in assay [5] it was 39.1%; in [6], 69.7%. Further, the growth in [7] was 96%; in assay [8] it was 94.5%; in assay [9] it was 69.3%; in assay [10], 81.5%.

For `Cc1ccc(S(=O)(=O)c2ccc3[nH]c(=O)[nH]c(=O)c3c2)cc1`, the growth is 82.3% in assay [1]; 95.6% in assay [2]; 95.2% in assay [3]; 107% in [4]; 97.9% in assay [5]; 97.2% in assay [6]. Also, the growth in assay [7] was 104%; in [8] it was 110%; in assay [9], 101%; in assay [10], 107%.

Take `OC[C@@H](O)[C@@H](O)CO`: the growth in assay [1] was 81.7%; in assay [2], 118%; in assay [3], 105%; in assay [4], 102%; in assay [5], 101%; in [6], 116%. Further, the growth in [7] was 109%; in [8], 106%; in assay [9], 104%; in [10], 99.6%.

In the case of `CCOC(=O)C1=C(C)N2C(=NC3=C(CCCC/C3=C\c3cc(OC)c(OC)c(OC)c3)C2c2cc(OC)c(OC)c(OC)c2)S1` (stereo not given), the growth in assay [1] was 47.4%; in [2], 32.7%; in [3] it was 63.6%; in assay [4], 85.6%; in assay [5], 69.3%; in [6], 77.8%. Besides, the growth in [7] was 71.6%; in assay [8], 64.5%; in assay [9], 96.1%; in assay [10], 62.1%.

Regarding `COc1ccc(Nc2nc(NCCNc3ccnc4cc(Cl)ccc34)nc(N3CCOCC3)n2)cc1`, the growth is 7.72% (active) in assay [1]; 45.9% in assay [2]; 71.4% in [3]; 130% in assay [4]; 81.3% in assay [5]; 100% in [6]. In addition, the growth in [7] was 72.8%; in [8] it was 73.4%; in assay [9] it was 66.3%; in assay [10] it was 76.2%.

With `C[C@@H](Oc1cc(-c2cnn(C3CC4(CCNCC4)C3)c2)cnc1N)c1c(F)ccc(Cl)c1Cl`, the growth is -29.2% (active) in assay [1]; -40.1% (active) in assay [2]; 39.8% in [3]; 27.8% in [4]; 40.7% in assay [5]; 62.6% in assay [6]. Besides, the growth was 47.7% in [7], 44.4% in assay [8], 25.6% in assay [9] and 61.5% in assay [10].

As to `CCN(c1ccc(C(=O)N2CCN(c3ccccc3)CC2)cc1)S(C)(=O)=O`, the growth in assay [1] was 90.2%; in assay [2], 102%; in assay [3], 103%; in assay [4], 109%; in assay [5] it was 107%; in assay [6], 106%. Moreover, the growth is 107% in assay [7], 106% in assay [8], 105% in [9] and 108% in [10].

With `Cc1cc(Cl)c2c(Cl)ccc(Cl)c2n1`, the growth in assay [1] was 91.9%; in assay [2], 107%; in assay [3], 103%; in assay [4], 101%; in assay [5], 128%; in assay [6] it was 97.7%. Moreover, the growth in assay [7] was 111%; in assay [8], 105%; in assay [9], 119%; in assay [10], 114%.

With `O=C1/C(=C/c2ccc(Oc3ccccc3)cc2)N=C(c2ccccc2)N1CCc1cccs1`, the growth in [1] was 81%; in [2], 69.7%; in assay [3] it was 88.6%; in assay [4] it was 109%; in assay [5], 78%; in [6] it was 106%. The growth was 71.5% in [7], 106% in [8], 58.7% in assay [9] and 83.9% in assay [10].
